Results taken from PubChem BioAssay (NCATS).
Records with an inconclusive call do not appear. Unmarked numbers belong to inactive results. Active and inactive are the calls of the source. Calls follow the shape of the dose curve; as a rule, active = well fitted cell-killing curve with a large enough effect; inconclusive = small, poorly fitted or top-dose-only effect; inactive = flat fitted curve, though single readings scatter.

Test: Quantitative highthroughput screen to assess conditional lethalithy of NOMO1 cells grown in RPMI1640 with dialyzed fetal bovine serum (RPMI+ds) (AID 1963877); also: nearly all actives have a fitted effect of over 30% in size
Conditions: NOMO1 in RPMI+dialyzed FBS viability, ATP luminescence, 48 h; series mostly up to 45.8 µM; viability: at the top concentration
Description: Assay Provider: Jason Cantor Ph.D.
Department of Biochemistry
University of Wisconsin-Madison, Madison, WI, USA
Chemical screening studies have identified drug sensitivities across hundreds of cancer cell lines but most putative therapeutics fail to translate. Discovery and development of drug candidates in models that more accurately reflect nutrient levels in human blood is a major challenge. Here we performed high-throughput screens in conventional versus Human Plasma-Like Medium (HPLM) to identify compounds that were "missed" when screening using the artificial culture condition. Sets of conditional anticancer compounds spanned phases of clinical development and included non-oncology drugs were assessed. […] We also traced conditional phenotypes for several chemotherapeutics to availability of HPLM-specific metabolites and confirmed others for compounds whose reported targets are encoded by nonessential genes. Our findings establish generalizable strategies for exploiting conditional lethality in HPLM to reveal therapeutic candidates and mechanisms of action in cancer cells.
Described herein are the results of each viability screens against three cell lines: NOMO1 (an acute myeloid leukemia cell line); P12-Ichikawa (a T-cell acute lymphoblastic leukemia); and SEM (a B-cell ALL). Each assay was screened using 3 different cell culture media: homemade human plasma-Like medium with 10% dialyzed fetal bovine serum (HPLM+ds); RPMI1640 with 10% untreated FBS and 5mM glucose (RPMI+s); and RPMI1640 with 10% dialyzed fetal bovine serum and 5 mM glucose (RPMI+ds).
PROTOCOL TABLE (as described by Inglese J, Shamu CE and Guy RK. 2007)
SEQUENCE No. (e.g., 1, 2, 3, etc.); […] (e.g., Cells, Incubation, Reagent, etc.); VALUE and DESCRIPTION.
1; Cells; 5 uL; white, solid bottom 1536-well Greiner assay plate.
2; Compounds; 23 nL; Kalypsis pin tool (Wako USA) equipped with a 1536-well pin head to transfer to the assay plates.
3; Incubation; 48 hours; 37C incubation.
4; Reagent; 3 uL; CellTiter Glo (Promega).
5; Incubation; 5 min, room temperature
6; Detection; Luminescence, Viewlux PerkinElmer.
NOTES (numbers refer to Sequence numbers above)
1. Briefly, 5 ul of cell reagent was dispensed using a Multidrop Combi Dispenser. The NOMO1 and SEM cells were plated at 500 cells/well and the P12-Ichikawa line at 1000 cells/well.
2. After seeding the cells, 23 nL of MIPE 4.1 library compounds (in DMSO) were added to each plate using a Kalypsys 1536 Pintool dispenser. Bortezomib at final concentration of […] and DMSO were added to each plate as positive and negative controls respectively. For each screen, MIPE 4.1 compounds were added over an eleven-point concentration range […] in 3-fold dilutions.
3. Each plate was covered with a stainless steel gasketed lid to prevent evaporation and incubated for 48 hour at 37C, 95% relative humidity, and 5% CO2.
4-5. Three microliter CellTilter-GloTM luminescent substrate mix (Promega) reagent was added to the assay plate and incubated at room temperature for 5 min.
6. The luminescence signal was measured using a ViewLux (PerkinElmer) multiplate reader with a 2 second exposure time per plate. Data for each compound were normalized as percent viability such that measurements for DMSO and the empty well controls in each plate were defined as 100% and 0%, respectively.
Potency is read from the fitted curve at half-maximal effect.

SMILES | viability [%] | Potency
C[C@]12COC(=O)C[C@@H]1CC[C@@H]1[C@H]2CC[C@@]2(C)[C@H]1CC[C@]2(C)O | 92.6 | –
C[C@H]([C@H](O)CCC(C)(C)O)[C@H]1CC[C@@]2(O)C3=CC(=O)[C@@H]4C[C@@H](O)[C@@H](O)C[C@]4(C)[C@@H]3CC[C@]12C | 98.5 | –
CC(C)CC(N(C)C)C1(c2ccc(Cl)cc2)CCC1 (stereo not given) | 98.7 | –
Cn1c(CCCC(=O)O)nc2cc(N(CCCl)CCCl)ccc21 | 98.7 | –
O=[N+]([O-])c1ncc[nH]1 | 108 | –
CCOc1ccccc1-n1c(C(C)N2CCN(C(=O)COc3ccc(Cl)cc3)CC2)nc2ccccc2c1=O (stereo not given) | – | 2630 nM (active)
CC(C)N(CCNC(=O)CN1CCCC1=O)C(C)C | 102 | –
CC1=NN=C(c2ccc(N)cc2)c2cc3c(cc2C1)OCO3 | 90 | –
C[C@]12CCC(=O)C(O)=C1CC[C@@H]1[C@H]3CCC(=O)[C@@]3(C)CC[C@@H]12 | 94 | –
CN1CCN(C(=O)O[C@H]2c3nccnc3C(=O)N2c2ccc(Cl)cn2)CC1 | 94.6 | –
CC(O)=C(C#N)C(=O)Nc1cc(Br)ccc1Br | 95.3 | –
CCOC(=O)c1cncn1[C@H](C)c1ccccc1 | 103 | –
O=P1(NCCCl)OCCCN1CCCl (stereo not given) | 89.4 | –
COc1ccc(CC2NCCc3cc(OC)c(OC)cc32)cc1OC (stereo not given) | 95.2 | –
CCc1c(C(=O)C(N)=O)c2c(OCC(=O)O)cccc2n1Cc1ccccc1 | 109 | –
Cc1sc2c(c1C)C(c1ccc(Cl)cc1)=N[C@@H](CC(=O)OC(C)(C)C)c1nnc(C)n1-2 | – | 372 nM (active)
CSCC[C@@H](NC(=O)[C@@H](Cc1ccccc1)NC(=O)CNC(=O)CNC(=O)[C@@H](N)Cc1ccc(O)cc1)C(=O)O | 112 | –
CCCC(C)(COC(N)=O)COC(=O)NC(C)C (stereo not given) | 106 | –
NC1=NC(=O)N2CC12 (stereo not given) | – | 5260 nM (active)
CC(=Cc1csc(C)n1)[C@@H]1C[C@H]2O[C@]2(C)CCC[C@H](C)[C@@H](O)[C@@H](C)C(=O)C(C)(C)[C@@H](O)CC(=O)O1 | 18 | –

SMILES | viability [%] | Potency
N[C@@H](Cc1ccc(N(CCCl)CCCl)cc1)C(=O)O | – | 9350 nM (active)
CCNC(=O)CC1N=C(c2ccc(Cl)cc2)c2cc(OC)ccc2-n2c(C)nnc21 (stereo not given) | 79.4 | –
COc1ccc(C(=O)c2c(C)n(CCN3CCOCC3)c3ccccc23)cc1 | 99.3 | –
O=c1[nH]c2ccc(Cl)cc2c(N[C@@H]2CN3CCC2CC3)c1-c1nc2ccccc2[nH]1 | – | 148 nM (active)
COc1cc2cc(c1Cl)N(C)C(=O)C[C@H](OC(=O)C(C)C)[C@]1(C)O[C@H]1[C@H](C)[C@@H]1C[C@@](O)(NC(=O)O1)[C@H](OC)C=CC=C(C)C2 | 9.16 | –
CC(C)(C)[C@]1(O)C[C@@H]2OC(=O)C[C@@]23C(=O)O[C@@H]2OC(=O)[C@H](O)C213 (stereo not given in full) | 95 | –
C[C@H]1CCCC=CC2C[C@H](O)C[C@@H]2[C@H](O)C=CC(=O)O1 (stereo not given in full) | – | 1.2 nM (active)
CC(C)(O)C(=O)Nc1ccc([N+](=O)[O-])c(C(F)(F)F)c1 | – | 1870 nM (active)
C#CCN(C)[C@H](C)Cc1ccccc1 | 99.9 | –
CC(=O)N(C)c1cccc(-c2ccnc3c(C(=O)c4cccs4)cnn23)c1 | 96 | –
CC[C@@H]1[C@@H](C)O[C@@](O)([C@@H](C)[C@H](O)[C@H](C)[C@H]2OC(=O)C=CC=C[C@@H](C)[C@@H]([C@@H](C)[C@@H](O)[C@H](C)[C@@]3(O)C[C@H](O[C@H]4C[C@H](O)[C@H](O)[C@H](C)O4)[C@H](CC)[C@@H](C)O3)OC(=O)C=CC=C[C@@H]2C)C[C@H]1O[C@H]1C[C@H](O)[C@H](O)[C@H](C)O1 | – | 2640 nM (active)
C#C[C@]1(O)C=C[C@@H]2[C@@H]3CCC4=CC(=O)CC[C@@H]4[C@H]3CC[C@@]21CC | 99.5 | –
COc1cc(OC)c(OC)cc1C=O | 97.8 | –
O=S(=O)(F)Cc1ccccc1 | 82.3 | –
COc1ccc(N(C(=O)Oc2c(C)cccc2C)c2ccnc(Nc3ccc(N4CCN(C)CC4)cc3)n2)c(OC)c1 | 69.3 | –
Oc1ccc2c3c1O[C@H]1c4[nH]c5c(c4C[C@@]4(O)[C@@H](C2)N(CC2CC2)CC[C@]314)C[C@@]1(O)[C@H]2Cc3ccc(O)c4c3[C@@]1(CCN2CC1CC1)[C@H]5O4 | 101 | –
Cc1nc(-c2ccc(-c3ccc(C(=O)N4CCc5cc6c(cc54)C4(CCN(C)CC4)CO6)cc3)c(C)c2)no1 | 98.8 | –
CC(=O)O[C@@]12CO[C@H]1C[C@H](O)[C@@]1(C)C(=O)[C@H](O)C3=C(C)[C@@H](O)C[C@@](O)([C@@H](OC(=O)c4ccccc4)[C@@H]21)C3(C)C | – | 13200 nM (active)
COC1=CC(C)=C[C@@H](C)[C@@H](O)[C@@H](C)CC(C)=CC=C[C@H](OC)[C@H]([C@@H](C)[C@@H](O)[C@H](C)[C@@]2(O)C[C@@H](O)[C@H](C)[C@@H](C(C)C)O2)OC1=O | – | 74.3 nM (active)
C[C@@H]1CC[C@@]2(OC1)O[C@H]1C[C@H]3[C@@H]4CC=C5C[C@@H](O[C@@H]6O[C@H](CO)[C@@H](O[C@@H]7O[C@@H](C)[C@H](O)[C@@H](O)[C@@H]7O)[C@H](O)[C@@H]6O[C@@H]6O[C@@H](C)[C@H](O)[C@@H](O)[C@@H]6O)CC[C@]5(C)[C@@H]4CC[C@]3(C)[C@@H]1[C@H]2C | – | 23500 nM (active)
